From PMC11006913

Tests used:
Assay in all cases: PBM; 200 nM protein, PBS
Conditions in all cases: dsDNA, one strand shown
[1] = molecular target: HESX1 (Homo sapiens, UniProt Q9UBX0 95-180, R165K)
[2] = molecular target: SHOX (Homo sapiens, UniProt O15266 103-189)
[3] = molecular target: ALX4 (Homo sapiens, UniProt Q9H161 200-286, Q225E)
[4] = molecular target: HESX1 (Homo sapiens, UniProt Q9UBX0 95-180)
[5] = molecular target: MSX2 (Homo sapiens, UniProt P35548 130-214, R199I)
[6] = molecular target: ALX1 (Homo sapiens, UniProt Q15699 118-204, L144V)
ALX1 (Homo sapiens, UniProt Q15699 118-204, L144V), sequence (Q15699 118-204 L144V): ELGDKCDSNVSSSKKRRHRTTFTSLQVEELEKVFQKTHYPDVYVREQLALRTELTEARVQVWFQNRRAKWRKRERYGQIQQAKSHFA

[7] = molecular target: ALX3 (Homo sapiens, UniProt O95076 139-225, N203Q)
ALX3 (Homo sapiens, UniProt O95076 139-225, N203Q), sequence (O95076 139-225 N203Q): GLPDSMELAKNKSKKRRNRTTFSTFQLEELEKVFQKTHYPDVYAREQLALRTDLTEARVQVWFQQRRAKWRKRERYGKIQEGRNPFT

[8] = molecular target: SHOX (Homo sapiens, UniProt O15266 103-189, R173C)
SHOX (Homo sapiens, UniProt O15266 103-189, R173C), sequence (O15266 103-189 R173C): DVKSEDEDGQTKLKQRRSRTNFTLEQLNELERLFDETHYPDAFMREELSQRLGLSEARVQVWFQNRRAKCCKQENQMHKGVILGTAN

[9] = molecular target: ALX1 (Homo sapiens, UniProt Q15699 118-204, L144R)
ALX1 (Homo sapiens, UniProt Q15699 118-204, L144R), sequence (Q15699 118-204 L144R): as the sequence (Q15699 118-204 L144V) above, with V27R counted along it

[10] = molecular target: ALX3 (Homo sapiens, UniProt O95076 139-225)
ALX3 (Homo sapiens, UniProt O95076 139-225), sequence (O95076 139-225): as the sequence (O95076 139-225 N203Q) above, with Q65N counted along it

[11] = molecular target: PROP1 (Homo sapiens, UniProt O75360 56-141)
PROP1 (Homo sapiens, UniProt O75360 56-141), sequence (O75360 56-141): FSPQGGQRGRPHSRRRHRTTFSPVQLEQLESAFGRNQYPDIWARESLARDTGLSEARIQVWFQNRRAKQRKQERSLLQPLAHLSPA

[12] = molecular target: HESX1 (Homo sapiens, UniProt Q9UBX0 95-180, R109Q)
HESX1 (Homo sapiens, UniProt Q9UBX0 95-180, R109Q), sequence (Q9UBX0 95-180 R109Q): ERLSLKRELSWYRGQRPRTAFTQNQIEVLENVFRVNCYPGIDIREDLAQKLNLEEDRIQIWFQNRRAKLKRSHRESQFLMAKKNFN

[13] = molecular target: PROP1 (Homo sapiens, UniProt O75360 56-141, R99H)
PROP1 (Homo sapiens, UniProt O75360 56-141, R99H), sequence (O75360 56-141 R99H): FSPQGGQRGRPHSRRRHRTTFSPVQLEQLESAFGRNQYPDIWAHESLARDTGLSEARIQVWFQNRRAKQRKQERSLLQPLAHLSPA

[14] = molecular target: ALX3 (Homo sapiens, UniProt O95076 139-225, L168Q)
ALX3 (Homo sapiens, UniProt O95076 139-225, L168Q), sequence (O95076 139-225 L168Q): as the sequence (O95076 139-225 N203Q) above, with L30Q, Q65N counted along it

[15] = molecular target: HESX1 (Homo sapiens, UniProt Q9UBX0 95-180, P111T)
HESX1 (Homo sapiens, UniProt Q9UBX0 95-180, P111T), sequence (Q9UBX0 95-180 P111T): as the sequence (Q9UBX0 95-180 R109Q) above, with Q15R, P17T counted along it

[16] = molecular target: ALX3 (Homo sapiens, UniProt O95076 139-225, L168V)
ALX3 (Homo sapiens, UniProt O95076 139-225, L168V), sequence (O95076 139-225 L168V): as the sequence (O95076 139-225 N203Q) above, with L30V, Q65N counted along it

[17] = molecular target: PROP1 (Homo sapiens, UniProt O75360 56-141, F88S)
PROP1 (Homo sapiens, UniProt O75360 56-141, F88S), sequence (O75360 56-141 F88S): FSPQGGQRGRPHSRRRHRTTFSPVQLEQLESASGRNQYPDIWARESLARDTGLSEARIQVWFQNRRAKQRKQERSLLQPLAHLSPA

[18] = molecular target: HESX1 (Homo sapiens, UniProt Q9UBX0 95-180, F115L)
HESX1 (Homo sapiens, UniProt Q9UBX0 95-180, F115L), sequence (Q9UBX0 95-180 F115L): as the sequence (Q9UBX0 95-180 R109Q) above, with Q15R, F21L counted along it

[19] = molecular target: ALX1 (Homo sapiens, UniProt Q15699 118-204)
ALX1 (Homo sapiens, UniProt Q15699 118-204), sequence (Q15699 118-204): as the sequence (Q15699 118-204 L144V) above, with V27L counted along it

[20] = molecular target: ALX3 (Homo sapiens, UniProt O95076 139-225, N203S)
ALX3 (Homo sapiens, UniProt O95076 139-225, N203S), sequence (O95076 139-225 N203S): as the sequence (O95076 139-225 N203Q) above, with Q65S counted along it

HESX1 (Homo sapiens, UniProt Q9UBX0 95-180, R165K), sequence (Q9UBX0 95-180 R165K): as the sequence (Q9UBX0 95-180 R109Q) above, with Q15R, R71K counted along it
SHOX (Homo sapiens, UniProt O15266 103-189), sequence (O15266 103-189): as the sequence (O15266 103-189 R173C) above, with C71R counted along it
ALX4, sequence (Q9H161 200-286 Q225E): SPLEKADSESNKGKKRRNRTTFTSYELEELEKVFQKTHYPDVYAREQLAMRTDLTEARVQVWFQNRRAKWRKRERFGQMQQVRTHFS
HESX1 (Homo sapiens, UniProt Q9UBX0 95-180), sequence (Q9UBX0 95-180): as the sequence (Q9UBX0 95-180 R109Q) above, with Q15R counted along it
MSX2, sequence (P35548 130-214 R199I): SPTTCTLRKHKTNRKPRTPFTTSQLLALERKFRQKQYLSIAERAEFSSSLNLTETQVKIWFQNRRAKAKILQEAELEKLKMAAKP

Row | Sequence | binding signal [1] | binding signal [2] | binding signal [3] | binding signal [4] | binding signal [5] | binding signal [6] | binding signal [7] | binding signal [8] | binding signal [9] | binding signal [10] | binding signal [11] | binding signal [12] | binding signal [13] | binding signal [14] | binding signal [15] | binding signal [16] | binding signal [17] | binding signal [18] | binding signal [19] | binding signal [20]
1 | ATAATTGA | 13.1 upbm affinity estimate (log intensity, higher = more binding, comparable within an allelic series) | 12.3 upbm affinity estimate (log intensity, higher = more binding, comparable within an allelic series) | 13.3 upbm affinity estimate (log intensity, higher = more binding, comparable within an allelic series) | 13.1 upbm affinity estimate (log intensity, higher = more binding, comparable within an allelic series) | 12.8 upbm affinity estimate (log intensity, higher = more binding, comparable within an allelic series) | 11.7 upbm affinity estimate (log intensity, higher = more binding, comparable within an allelic series) | 8.47 upbm affinity estimate (log intensity, higher = more binding, comparable within an allelic series) | 9.68 upbm affinity estimate (log intensity, higher = more binding, comparable within an allelic series) | 11.5 upbm affinity estimate (log intensity, higher = more binding, comparable within an allelic series) | 12.5 upbm affinity estimate (log intensity, higher = more binding, comparable within an allelic series) | 11.6 upbm affinity estimate (log intensity, higher = more binding, comparable within an allelic series) | 9.23 upbm affinity estimate (log intensity, higher = more binding, comparable within an allelic series) | 11.8 upbm affinity estimate (log intensity, higher = more binding, comparable within an allelic series) | 10.7 upbm affinity estimate (log intensity, higher = more binding, comparable within an allelic series) | 11.7 upbm affinity estimate (log intensity, higher = more binding, comparable within an allelic series) | 10.2 upbm affinity estimate (log intensity, higher = more binding, comparable within an allelic series) | 7.86 upbm affinity estimate (log intensity, higher = more binding, comparable within an allelic series) | 8.13 upbm affinity estimate (log intensity, higher = more binding, comparable within an allelic series) | 12.3 upbm affinity estimate (log intensity, higher = more binding, comparable within an allelic series) | 8.62 upbm affinity estimate (log intensity, higher = more binding, comparable within an allelic series)
2 | GAAGGCGC | 6.55 upbm affinity estimate (log intensity, higher = more binding, comparable within an allelic series) | 7.24 upbm affinity estimate (log intensity, higher = more binding, comparable within an allelic series) | – | 6.36 upbm affinity estimate (log intensity, higher = more binding, comparable within an allelic series) | – | – | – | 7.21 upbm affinity estimate (log intensity, higher = more binding, comparable within an allelic series) | – | – | – | 6.47 upbm affinity estimate (log intensity, higher = more binding, comparable within an allelic series) | – | – | 6.47 upbm affinity estimate (log intensity, higher = more binding, comparable within an allelic series) | – | – | 6.58 upbm affinity estimate (log intensity, higher = more binding, comparable within an allelic series) | – | –
3 | ACAATTAG | 11.8 upbm affinity estimate (log intensity, higher = more binding, comparable within an allelic series) | 11.6 upbm affinity estimate (log intensity, higher = more binding, comparable within an allelic series) | – | 12.1 upbm affinity estimate (log intensity, higher = more binding, comparable within an allelic series) | 12.6 upbm affinity estimate (log intensity, higher = more binding, comparable within an allelic series) | 11.2 upbm affinity estimate (log intensity, higher = more binding, comparable within an allelic series) | – | 9.13 upbm affinity estimate (log intensity, higher = more binding, comparable within an allelic series) | 10.8 upbm affinity estimate (log intensity, higher = more binding, comparable within an allelic series) | – | 11.1 upbm affinity estimate (log intensity, higher = more binding, comparable within an allelic series) | 8.66 upbm affinity estimate (log intensity, higher = more binding, comparable within an allelic series) | 11 upbm affinity estimate (log intensity, higher = more binding, comparable within an allelic series) | – | 10.4 upbm affinity estimate (log intensity, higher = more binding, comparable within an allelic series) | – | 7.51 upbm affinity estimate (log intensity, higher = more binding, comparable within an allelic series) | 7.42 upbm affinity estimate (log intensity, higher = more binding, comparable within an allelic series) | 12 upbm affinity estimate (log intensity, higher = more binding, comparable within an allelic series) | –
4 | CCCAATTA | 13.2 upbm affinity estimate (log intensity, higher = more binding, comparable within an allelic series) | 12.5 upbm affinity estimate (log intensity, higher = more binding, comparable within an allelic series) | 13.5 upbm affinity estimate (log intensity, higher = more binding, comparable within an allelic series) | 13.1 upbm affinity estimate (log intensity, higher = more binding, comparable within an allelic series) | 13 upbm affinity estimate (log intensity, higher = more binding, comparable within an allelic series) | 11.9 upbm affinity estimate (log intensity, higher = more binding, comparable within an allelic series) | 8.37 upbm affinity estimate (log intensity, higher = more binding, comparable within an allelic series) | 9.78 upbm affinity estimate (log intensity, higher = more binding, comparable within an allelic series) | 11.6 upbm affinity estimate (log intensity, higher = more binding, comparable within an allelic series) | 12.6 upbm affinity estimate (log intensity, higher = more binding, comparable within an allelic series) | 11.6 upbm affinity estimate (log intensity, higher = more binding, comparable within an allelic series) | 9.78 upbm affinity estimate (log intensity, higher = more binding, comparable within an allelic series) | 11.8 upbm affinity estimate (log intensity, higher = more binding, comparable within an allelic series) | 10.7 upbm affinity estimate (log intensity, higher = more binding, comparable within an allelic series) | 11.7 upbm affinity estimate (log intensity, higher = more binding, comparable within an allelic series) | 10.2 upbm affinity estimate (log intensity, higher = more binding, comparable within an allelic series) | 7.5 upbm affinity estimate (log intensity, higher = more binding, comparable within an allelic series) | 8.14 upbm affinity estimate (log intensity, higher = more binding, comparable within an allelic series) | 12.5 upbm affinity estimate (log intensity, higher = more binding, comparable within an allelic series) | 8.52 upbm affinity estimate (log intensity, higher = more binding, comparable within an allelic series)
5 | AATTAGCA | 11.6 upbm affinity estimate (log intensity, higher = more binding, comparable within an allelic series) | 11.6 upbm affinity estimate (log intensity, higher = more binding, comparable within an allelic series) | 12.7 upbm affinity estimate (log intensity, higher = more binding, comparable within an allelic series) | 11.6 upbm affinity estimate (log intensity, higher = more binding, comparable within an allelic series) | 12.2 upbm affinity estimate (log intensity, higher = more binding, comparable within an allelic series) | 11.5 upbm affinity estimate (log intensity, higher = more binding, comparable within an allelic series) | 8.31 upbm affinity estimate (log intensity, higher = more binding, comparable within an allelic series) | 9.43 upbm affinity estimate (log intensity, higher = more binding, comparable within an allelic series) | 11.1 upbm affinity estimate (log intensity, higher = more binding, comparable within an allelic series) | 12.2 upbm affinity estimate (log intensity, higher = more binding, comparable within an allelic series) | 11.1 upbm affinity estimate (log intensity, higher = more binding, comparable within an allelic series) | 8.94 upbm affinity estimate (log intensity, higher = more binding, comparable within an allelic series) | 10.9 upbm affinity estimate (log intensity, higher = more binding, comparable within an allelic series) | 10.3 upbm affinity estimate (log intensity, higher = more binding, comparable within an allelic series) | 10.4 upbm affinity estimate (log intensity, higher = more binding, comparable within an allelic series) | 9.83 upbm affinity estimate (log intensity, higher = more binding, comparable within an allelic series) | 7.78 upbm affinity estimate (log intensity, higher = more binding, comparable within an allelic series) | 7.45 upbm affinity estimate (log intensity, higher = more binding, comparable within an allelic series) | 12.2 upbm affinity estimate (log intensity, higher = more binding, comparable within an allelic series) | 8.36 upbm affinity estimate (log intensity, higher = more binding, comparable within an allelic series)
6 | CTTGCGGC | 6.55 upbm affinity estimate (log intensity, higher = more binding, comparable within an allelic series) | 7.11 upbm affinity estimate (log intensity, higher = more binding, comparable within an allelic series) | – | 6.49 upbm affinity estimate (log intensity, higher = more binding, comparable within an allelic series) | – | – | – | 7.22 upbm affinity estimate (log intensity, higher = more binding, comparable within an allelic series) | – | – | – | 6.47 upbm affinity estimate (log intensity, higher = more binding, comparable within an allelic series) | – | – | 6.52 upbm affinity estimate (log intensity, higher = more binding, comparable within an allelic series) | – | – | 6.53 upbm affinity estimate (log intensity, higher = more binding, comparable within an allelic series) | – | –
7 | CAATTACA | 11.6 upbm affinity estimate (log intensity, higher = more binding, comparable within an allelic series) | 11.4 upbm affinity estimate (log intensity, higher = more binding, comparable within an allelic series) | – | 11.9 upbm affinity estimate (log intensity, higher = more binding, comparable within an allelic series) | 12.5 upbm affinity estimate (log intensity, higher = more binding, comparable within an allelic series) | – | – | 9.07 upbm affinity estimate (log intensity, higher = more binding, comparable within an allelic series) | – | – | – | 8.6 upbm affinity estimate (log intensity, higher = more binding, comparable within an allelic series) | 10.8 upbm affinity estimate (log intensity, higher = more binding, comparable within an allelic series) | – | 10.2 upbm affinity estimate (log intensity, higher = more binding, comparable within an allelic series) | – | – | 7.44 upbm affinity estimate (log intensity, higher = more binding, comparable within an allelic series) | – | –
8 | AGGGACCG | 6.62 upbm affinity estimate (log intensity, higher = more binding, comparable within an allelic series) | 7.23 upbm affinity estimate (log intensity, higher = more binding, comparable within an allelic series) | – | 6.41 upbm affinity estimate (log intensity, higher = more binding, comparable within an allelic series) | – | – | – | 7.13 upbm affinity estimate (log intensity, higher = more binding, comparable within an allelic series) | – | – | – | 6.42 upbm affinity estimate (log intensity, higher = more binding, comparable within an allelic series) | – | – | 6.58 upbm affinity estimate (log intensity, higher = more binding, comparable within an allelic series) | – | – | 6.26 upbm affinity estimate (log intensity, higher = more binding, comparable within an allelic series) | – | –
9 | CAATTATA | 12.8 upbm affinity estimate (log intensity, higher = more binding, comparable within an allelic series) | 12.2 upbm affinity estimate (log intensity, higher = more binding, comparable within an allelic series) | 13.4 upbm affinity estimate (log intensity, higher = more binding, comparable within an allelic series) | 12.8 upbm affinity estimate (log intensity, higher = more binding, comparable within an allelic series) | 13.1 upbm affinity estimate (log intensity, higher = more binding, comparable within an allelic series) | 11.7 upbm affinity estimate (log intensity, higher = more binding, comparable within an allelic series) | 8.6 upbm affinity estimate (log intensity, higher = more binding, comparable within an allelic series) | 9.46 upbm affinity estimate (log intensity, higher = more binding, comparable within an allelic series) | 11.4 upbm affinity estimate (log intensity, higher = more binding, comparable within an allelic series) | 12.5 upbm affinity estimate (log intensity, higher = more binding, comparable within an allelic series) | 11.4 upbm affinity estimate (log intensity, higher = more binding, comparable within an allelic series) | 8.93 upbm affinity estimate (log intensity, higher = more binding, comparable within an allelic series) | 11.5 upbm affinity estimate (log intensity, higher = more binding, comparable within an allelic series) | 10.7 upbm affinity estimate (log intensity, higher = more binding, comparable within an allelic series) | 11.4 upbm affinity estimate (log intensity, higher = more binding, comparable within an allelic series) | 10.2 upbm affinity estimate (log intensity, higher = more binding, comparable within an allelic series) | 7.86 upbm affinity estimate (log intensity, higher = more binding, comparable within an allelic series) | 8.06 upbm affinity estimate (log intensity, higher = more binding, comparable within an allelic series) | 12.3 upbm affinity estimate (log intensity, higher = more binding, comparable within an allelic series) | 8.66 upbm affinity estimate (log intensity, higher = more binding, comparable within an allelic series)
10 | AATTAAGG | 11.4 upbm affinity estimate (log intensity, higher = more binding, comparable within an allelic series) | 11.7 upbm affinity estimate (log intensity, higher = more binding, comparable within an allelic series) | 12.8 upbm affinity estimate (log intensity, higher = more binding, comparable within an allelic series) | 11.4 upbm affinity estimate (log intensity, higher = more binding, comparable within an allelic series) | – | – | 8.39 upbm affinity estimate (log intensity, higher = more binding, comparable within an allelic series) | 9.49 upbm affinity estimate (log intensity, higher = more binding, comparable within an allelic series) | – | 12.2 upbm affinity estimate (log intensity, higher = more binding, comparable within an allelic series) | 11 upbm affinity estimate (log intensity, higher = more binding, comparable within an allelic series) | 8.76 upbm affinity estimate (log intensity, higher = more binding, comparable within an allelic series) | 10.8 upbm affinity estimate (log intensity, higher = more binding, comparable within an allelic series) | 10.4 upbm affinity estimate (log intensity, higher = more binding, comparable within an allelic series) | 10.3 upbm affinity estimate (log intensity, higher = more binding, comparable within an allelic series) | 9.9 upbm affinity estimate (log intensity, higher = more binding, comparable within an allelic series) | 7.57 upbm affinity estimate (log intensity, higher = more binding, comparable within an allelic series) | 7.55 upbm affinity estimate (log intensity, higher = more binding, comparable within an allelic series) | – | 8.48 upbm affinity estimate (log intensity, higher = more binding, comparable within an allelic series)
